Measured values reported in PubChem BioAssay (NCI).
Where “and” joins values, the source holds several entries; their conditions need not be identical. Equal values may be shown once. About 83,000 compounds went through this panel and 20% of them were active in at least one assay; those are over-represented in the sample as a whole.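 Cells were grown in 96-well plates and exposed to the test compound at a single concentration for 48 hours; results are reported as percent growth, with values below 10 considered active.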 Calls of active or inactive are those of the source.

Key:
Assay in all cases: NCI-60 one-dose screen, 48 h (100 = growth as untreated, 0 = no growth, -100 = all killed)
HCT-15 colon = settings: 10 µM unless noted
HT29 colon = settings: 10 µM unless noted
SNB-75 CNS = settings: 10 µM unless noted
SNB-19 CNS = settings: 10 µM unless noted
U251 CNS = settings: 10 µM unless noted
PC-3 prostate = settings: 10 µM unless noted
SK-MEL-5 melanoma = settings: 10 µM unless noted
UACC-62 melanoma = test system: UACC-62 melanoma
SK-MEL-28 melanoma = settings: 10 µM unless noted
SK-MEL-2 melanoma = settings: 10 µM unless noted
EKVX NSCLC = settings: 10 µM unless noted
SN12C renal = test system: SN12C renal
UO-31 renal = settings: 10 µM unless noted
TK-10 renal = test system: TK-10 renal
ACHN renal = settings: 10 µM unless noted
CAKI-1 renal = settings: 10 µM unless noted
A498 renal = settings: 10 µM unless noted
CCRF-CEM leukemia = settings: 10 µM unless noted
MOLT-4 leukemia = settings: 10 µM unless noted
LOX IMVI melanoma = settings: 10 µM unless noted

Measured: growth

O=C1C=CC(=O)N1C1c2ccccc2-c2ccccc21
inactive: HCT-15 colon 61.6% | HT29 colon 92.9% | SNB-75 CNS 74.9% | SNB-19 CNS 105% | U251 CNS 92.8% | PC-3 prostate 94.1% | SK-MEL-5 melanoma 105% | UACC-62 melanoma; 10 µM unless noted 102% | SK-MEL-28 melanoma 104% | SK-MEL-2 melanoma 100% | EKVX NSCLC 105% | SN12C renal; 10 µM unless noted 94.2% | UO-31 renal 75.5% | TK-10 renal; 10 µM unless noted 51.4% | ACHN renal 57.8% | CAKI-1 renal 55.7% | A498 renal 93.8% | CCRF-CEM leukemia 30.4% | MOLT-4 leukemia 33.8%

NC(=O)/C=C/C(=O)c1c(Cl)cccc1Cl
active: HCT-15 colon -61.2% | HT29 colon -39.6% | SNB-75 CNS -99.5% | U251 CNS -59.1% | PC-3 prostate -96% | SK-MEL-5 melanoma -94.5% | UACC-62 melanoma; 10 µM unless noted -71.1% | SK-MEL-28 melanoma -99.1% | SK-MEL-2 melanoma -67.4% | EKVX NSCLC -36.4% | SN12C renal; 10 µM unless noted -90.2% | UO-31 renal -86.4% | TK-10 renal; 10 µM unless noted -83.7% | ACHN renal -76.3% | CAKI-1 renal -86.9% | CCRF-CEM leukemia -33.9% | MOLT-4 leukemia -26.3%

CN(C)c1ccc(C(=C2C=CC(=[N+](C)C)C=C2)c2ccc(N(C)C)cc2)cc1 (tested in a mixture with another compound)
active: HCT-15 colon -74.7% | HT29 colon -87.3% | SNB-75 CNS -97.3% | U251 CNS -95.8% | PC-3 prostate -38% | SK-MEL-5 melanoma -99.3% | UACC-62 melanoma; 10 µM unless noted -64.4% | SK-MEL-28 melanoma -87% | SK-MEL-2 melanoma -66.9% | EKVX NSCLC -35.6% | SN12C renal; 10 µM unless noted -48.3% | UO-31 renal -80.8% | TK-10 renal; 10 µM unless noted -79.2% | ACHN renal -98.6% | CAKI-1 renal -43.7% | A498 renal -93.2% | MOLT-4 leukemia -23.7%

CCC(CC)COC(=O)c1ccc(O)c(O)c1
inactive: HCT-15 colon 49.2% | HT29 colon 96.8% | SNB-75 CNS 75% | SNB-19 CNS 74.6% | U251 CNS 50.9% | PC-3 prostate 33.8% | UACC-62 melanoma; 10 µM unless noted 76.8% | LOX IMVI melanoma 69.2% | SK-MEL-28 melanoma 95.1% | SK-MEL-2 melanoma 85.6% | EKVX NSCLC 93.7% | SN12C renal; 10 µM unless noted 45.8% | UO-31 renal 26.3% | TK-10 renal; 10 µM unless noted 82.5% | ACHN renal 72.5% | CAKI-1 renal 40.6% | CCRF-CEM leukemia 15.2% | MOLT-4 leukemia 30.3%

CCCCCCCCCCCCCCCCOP(=O)([O-])OCC[N+](C)(C)C
active: HCT-15 colon 1.44% | HT29 colon -14% | SNB-19 CNS -13.3% | U251 CNS 8.3% | PC-3 prostate -22.1% | TK-10 renal; 10 µM unless noted -70.3% | A498 renal 3.51% | CCRF-CEM leukemia 1.24% | MOLT-4 leukemia -19.9%
inactive: SNB-75 CNS 44.2% | UACC-62 melanoma; 10 µM unless noted 37.6% | LOX IMVI melanoma 27.8% | SK-MEL-28 melanoma 98.3% | SK-MEL-2 melanoma 56.8% | EKVX NSCLC 46.9% | SN12C renal; 10 µM unless noted 34.2% | UO-31 renal 19.3% | ACHN renal 36.4% | CAKI-1 renal 16.5%

Cc1ccnc2c1ccc1c(C)ccnc12
active: U251 CNS 7.48% | UACC-62 melanoma; 10 µM unless noted 2.66% | UO-31 renal -4.12% | MOLT-4 leukemia 3.4%
inactive: HCT-15 colon 20.9% | HT29 colon 17.7% | SNB-75 CNS 52.4% | SNB-19 CNS 21.9% | PC-3 prostate 22% | SK-MEL-5 melanoma 18.3% | SK-MEL-28 melanoma 20.7% | SK-MEL-2 melanoma 27.3% | EKVX NSCLC 22.2% | SN12C renal; 10 µM unless noted 15.6% | TK-10 renal; 10 µM unless noted 25.7% | ACHN renal 11.3% | CAKI-1 renal 16% | CCRF-CEM leukemia 13.6%

COc1cc(NS(C)(=O)=O)ccc1Nc1c2ccccc2nc2ccccc12
10.6% (inactive) [middle of 4 runs]: SN12C renal; 10 µM
inactive: HCT-15 colon 29.4% [2.5 µM] | HT29 colon 43.4% [2.5 µM] | SNB-75 CNS 27.9% [2.5 µM] | U251 CNS 18.7% [2.5 µM] | PC-3 prostate 52.8% [2.5 µM] | UACC-62 melanoma; 2.5 µM 29.1% | LOX IMVI melanoma 23.8% [2.5 µM] | SK-MEL-28 melanoma 52.5% and 63.7% and 53.8% | SK-MEL-2 melanoma 96.5% [2.5 µM] | EKVX NSCLC 58.8% [2.5 µM] | SN12C renal; 2.5 µM 17.7% | UO-31 renal 34.3% [2.5 µM] | TK-10 renal; 2.5 µM 66.1% | CAKI-1 renal 16.3% [2.5 µM]
active: UACC-62 melanoma; 250 µM -86.2% and -100% | TK-10 renal; 250 µM -95.2% and -100% | ACHN renal 2.39% [2.5 µM] | CCRF-CEM leukemia 3.36% [2.5 µM] | MOLT-4 leukemia 1.03% [2.5 µM]

Cc1cc2nc(CS)[nH]c2cc1C
active: MOLT-4 leukemia -39.5%
inactive: HCT-15 colon 101% | HT29 colon 89.9% | SNB-75 CNS 75.5% | SNB-19 CNS 93.3% | U251 CNS 85.1% | PC-3 prostate 87.4% | SK-MEL-5 melanoma 87.7% | UACC-62 melanoma; 10 µM unless noted 84.4% | SK-MEL-28 melanoma 89.5% | SK-MEL-2 melanoma 101% | EKVX NSCLC 84.8% | SN12C renal; 10 µM unless noted 102% | UO-31 renal 83.1% | TK-10 renal; 10 µM unless noted 131% | ACHN renal 92% | CCRF-CEM leukemia 55%

COc1cc(/C=C(/C)C[N+](=O)[O-])ccc1O
inactive: HCT-15 colon 46.1% | HT29 colon 101% | SNB-75 CNS 78.4% | U251 CNS 92% | PC-3 prostate 93.8% | SK-MEL-5 melanoma 101% | UACC-62 melanoma; 10 µM unless noted 83.6% | LOX IMVI melanoma 47.5% | SK-MEL-28 melanoma 54.3% | SK-MEL-2 melanoma 96.9% | EKVX NSCLC 109% | SN12C renal; 10 µM unless noted 86.3% | UO-31 renal 73.3% | TK-10 renal; 10 µM unless noted 87.4% | ACHN renal 95.9% | CAKI-1 renal 84.3% | CCRF-CEM leukemia 56.9% | MOLT-4 leukemia 80.6%

O=C1c2ccccc2C(=O)c2sc(Nc3ccc(Cl)cc3)nc21
inactive: HT29 colon 92.5% | SNB-75 CNS 33.1% | SNB-19 CNS 79.5% | UACC-62 melanoma; 10 µM unless noted 18.4% | SK-MEL-2 melanoma 35.9% | EKVX NSCLC 53.6% | UO-31 renal 21.7% | TK-10 renal; 10 µM unless noted 174% | A498 renal 87.3% | CCRF-CEM leukemia 13.1%
active: HCT-15 colon -68.7% | U251 CNS 4.35% | PC-3 prostate 2.24% | LOX IMVI melanoma -85.8% | SK-MEL-28 melanoma -9.35% | SN12C renal; 10 µM unless noted -80.3% | ACHN renal -23.4% | MOLT-4 leukemia 6.68%

O=C(Oc1cccc2cccnc12)c1ccccc1
inactive: HCT-15 colon 77.6% and 101% | HT29 colon 87.1% and 99.8% | SNB-75 CNS 85.4% and 96.2% | U251 CNS 82.8% and 113% | PC-3 prostate 81.1% and 93.8% | SK-MEL-5 melanoma 105% and 100% | UACC-62 melanoma; 10 µM unless noted 97.6% and 106% | SK-MEL-28 melanoma 82.4% and 103% | SK-MEL-2 melanoma 110% and 96.7% | EKVX NSCLC 91% and 107% | SN12C renal; 10 µM unless noted 86% and 104% | UO-31 renal 78.6% and 82% | TK-10 renal; 10 µM unless noted 106% and 107% | ACHN renal 96.5% and 104% | CCRF-CEM leukemia 23.7% and 102% | MOLT-4 leukemia 80%

CCCCCCCCCCCCCCNCc1ccccc1
inactive: HCT-15 colon 45.6% | HT29 colon 26.1% | SNB-75 CNS 82.7% | U251 CNS 57.6% | PC-3 prostate 81.7% | SK-MEL-5 melanoma 62.4% | UACC-62 melanoma; 10 µM unless noted 99.1% | LOX IMVI melanoma 53.3% | SK-MEL-28 melanoma 82.4% | SK-MEL-2 melanoma 96.4% | EKVX NSCLC 93.4% | SN12C renal; 10 µM unless noted 79% | UO-31 renal 62.4% | TK-10 renal; 10 µM unless noted 103% | ACHN renal 90.9% | CAKI-1 renal 82.2% | CCRF-CEM leukemia 60.5% | MOLT-4 leukemia 56.4%

Cc1ccc(NS(=O)(=O)c2ccc(C)cc2)cc1
inactive: HCT-15 colon 101% and 104% | HT29 colon 101% and 90.4% | SNB-75 CNS 87.7% and 102% | SNB-19 CNS 106% and 102% | U251 CNS 96.9% and 86.6% | PC-3 prostate 97.7% and 94% | UACC-62 melanoma; 10 µM unless noted 91% and 99.2% | LOX IMVI melanoma 99.2% and 96% | SK-MEL-28 melanoma 116% and 110% | SK-MEL-2 melanoma 101% and 79.6% | EKVX NSCLC 96.3% | SN12C renal; 10 µM unless noted 105% and 99.8% | UO-31 renal 93% and 79.3% | TK-10 renal; 10 µM unless noted 104% and 91.5% | ACHN renal 113% and 96.6% | A498 renal 92.8% and 93.4% | CCRF-CEM leukemia 92.3% and 97.2% | MOLT-4 leukemia 94% and 98.5%

CCOC(=O)/C=C/c1ccc([N+](=O)[O-])o1
active: HCT-15 colon -3.85% | LOX IMVI melanoma -29.6% | ACHN renal 9.88% | CAKI-1 renal 9% | CCRF-CEM leukemia 7.26% | MOLT-4 leukemia -3.02%
inactive: HT29 colon 36.7% | SNB-75 CNS 98.7% | U251 CNS 82.6% | PC-3 prostate 93.4% | SK-MEL-5 melanoma 69.1% | UACC-62 melanoma; 10 µM unless noted 32.6% | SK-MEL-28 melanoma 26.4% | SK-MEL-2 melanoma 85.3% | EKVX NSCLC 107% | SN12C renal; 10 µM unless noted 85.5% | UO-31 renal 38.5% | TK-10 renal; 10 µM unless noted 40.7% | A498 renal 102%
